We go through 35 molecules from PubChem BioAssay.

Unmarked numbers belong to inactive results. Active and inactive are the calls of the source.
Also: test concentration not given here.

The first assay in a line: yeast growth modulation, basal conditions, primary screen, YJM789 clinical isolate, OD600, 24 h (AID 1089).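 Also: growth of clinical yeast isolate S. cerevisiae YJM 789 seeded 1000 cells per well.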 The following applies: S. cerevisiae YJM789 growth, higher = more signal, called active from +8 up or from −8 down.
With `COc1ccc([Si](C)(C)[C@H]2[C@H](CCn3cc([C@H](O)c4ccccc4)nn3)O[C@@]3(C(=O)N(Cc4ccc(N5C(=O)c6cccc7cccc5c67)cc4)c4ccccc43)[C@@H]2C)cc1`, the z-score is 0.642.

Consider `C[N+](C)(C)CCCC[C@@H]1NC(=O)[C@H]2C[C@@H](C(=O)NCCCCCCN)[C@@H](c3ccc(O)cc3)N2C1=O`, for which the z-score is 0.731.

Consider `O[C@@H](Cc1ccccc1)[C@@H](/C=C/C1CC1)N(CC#Cc1ccccc1)Cc1cccc(Cl)c1`, for which the z-score is 0.949.

With `CCOC(=O)C[C@H]1[C@H](OC(=O)c2ccccc2-c2ccccc2)[C@@H](NC(=O)c2ccc(-c3ccccc3)cc2)c2cc(OCCCO)ccc2N1C(=O)c1ccc2ccccc2n1`, the z-score is 0.214.

As for `CN(C)c1ccc(C(O)C2C=CC3C(=O)N(c4ccccc4)C(=O)C3N2Nc2ccc([N+](=O)[O-])cc2)cc1` (stereo unspecified), the z-score is 0.0475.

With `COC(=O)[C@@]1(Cc2ccc(OC)cc2)[C@H]2c3cc(C(=O)N4CCCC4)n(Cc4c(-c5ccccc5)noc4C)c3C[C@H]2CN1C(=O)c1ccccc1`, the z-score was 0.729.

Turning to `COc1ccc(-c2nc(-c3ccccc3)c3c(c2C)CO[Si]3(C(C)C)C(C)C)cn1`, the z-score is -0.195.

With `O=C1O[C@@H](c2ccccc2)[C@@H](c2ccccc2)N2[C@@H](c3ccc(O)cc3)[C@]3(C(=O)Nc4ccc(C#CC5=CCCCC5)cc43)[C@@H](C(=O)NC[C@H](O)c3ccccc3)[C@H]12`, the z-score was 1.31.

`CO[C@H]1O[C@H](CO)[C@@H](OC(=O)Nc2ccccc2-c2ccccc2)[C@H](OC(=O)Nc2ccc3c(c2)OCO3)[C@H]1OC(=O)Nc1ccc2c(c1)OCO2`: the z-score was 1.86.

For `COC(=O)[C@@]1(Cc2ccc(F)cc2)[C@H]2c3cc(C(=O)N4CCCC4)n(CCN4CNCC4=O)c3C[C@H]2CN1C(=O)c1ccccc1`, the z-score is 0.614.

With `CN(C)CCCNC(=O)[C@@H]1c2ccccc2C(=O)N(Cc2ccccc2Cl)[C@H]1c1ccc(CO)cc1`, the z-score was -0.34.

A short description of the next assay: fission yeast growth modulation, primary screen, strain 972, OD600, 24 h, no modulator (AID 1090).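 Also: basal condition with compound alone and no growth modifier present.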 The following applies: S. pombe 972 growth, higher = more signal, called active from +8 up or from −8 down.
With `COc1cc2c(cc1O)C(C)N(Cc1ccc([N+](=O)[O-])o1)CC2` (stereo unspecified), the z-score was -3.24.

As for `COCCOC(=O)N1C(=O)[C@@]2(c3cc(C#Cc4ccc(OC)cc4)ccc31)[C@H](c1ccc(O)cc1)N1[C@H](c3ccccc3)[C@H](c3ccccc3)OC(=O)[C@H]1[C@@H]2C(=O)N1CCCCCCC1`, the z-score was -0.239.

With `COc1ccc([Si](C)(C)[C@@H]2[C@@H](CC(=O)N(CCO)Cc3ccccc3)O[C@]3(C(=O)N(Cc4cccc(N5C(=O)c6cccc7cccc5c67)c4)c4ccccc43)[C@H]2C)cc1`, the z-score was -0.534.

Regarding `Cc1ccc(S[C@]2(C(=O)O)CC(=O)N(Cc3ccccc3Cl)[C@@H]2c2ccc(CO)cc2I)cc1`, the z-score was -1.71.

For the molecule `COC(=O)C1=CC(CCCO)=CC(C2CC2)N(C)C=C1C(=O)OC` (stereo unspecified), the z-score was -0.761.

Consider `COCCOC(=O)N1C(=O)[C@@]2(c3cc(C#CCC(C(=O)OC)C(=O)OC)ccc31)[C@H](C(=O)N1CCc3cc(OC)c(OC)cc3C1)[C@H]1C(=O)O[C@H](c3ccccc3)[C@H](c3ccccc3)N1[C@@H]2c1ccc(OCCO)cc1`, for which the z-score was 0.667.

In the case of `COc1ccc([Si](C)(C)[C@H]2[C@H](CCO)O[C@@]3(C(=O)N(Cc4cccc(N5C(=O)COc6ccccc65)c4)c4ccccc43)[C@@H]2C)cc1`, the z-score is -0.845.

In the case of `CN(C)CCCNC(=O)[C@@]1(C)c2ccccc2C(=O)N(Cc2ccccc2)[C@H]1c1ccc(CO)cc1`, the z-score was -0.505.

Turning to `COC(=O)c1c2oc(c1C(=O)OC)C(=O)N(Cc1ccccc1)Cc1cn(nn1)C[C@H](Cc1ccccc1)NC(=O)N[C@H](CO)CC2`, the z-score was -1.15.

Take `[N-]=[N+]=NCc1ccccc1[C@H]1OC(c2ccc(OCCCO)cc2)=N[C@@]1(CCS(=O)(=O)c1ccccc1)C(=O)N1CCCCC1`: the z-score is -0.0527.

With `O=C(CS)NCCCCCNC(=O)[C@@H]1C[C@@H]2C(=O)N3CCC[C@H]3C(=O)N2[C@@H]1c1cccc(OCCO)c1`, the z-score is 0.793.

On to `COCCOC(=O)N1C(=O)[C@@]2(c3cc(C#CCCO)ccc31)[C@H](C(=O)Nc1nc3ccccc3s1)[C@H]1C(=O)O[C@H](c3ccccc3)[C@H](c3ccccc3)N1[C@@H]2c1ccccc1OCCO`, for which the z-score was 1.7.

With `C[C@@H]1NC(=O)[C@@]23C(=O)N[C@@H](Cc4ccccc4)C2[C@H](C)[C@@]2(C)O[C@H]2C3/C=C/C/C=C\CNC(=O)[C@@H]2CCCN2C1=O` (stereo partly specified), the z-score was -0.409.

For `CCC[C@@H]1C[C@@]1(CCC)[C@@H](NC(=O)OCc1ccccc1)c1ccc(-c2ccccc2)cc1`, the z-score is -15.5 (active).

`CC[C@H]1C2=C3C(CC[C@H]4C(OCc5ccc(F)cc5C(F)(F)F)OC[C@](C)([C@@H]34)N(C(=O)OC(C)(C)C)C2)C(COC)C1COC` (stereo partly specified): the z-score was 0.78.

As for `CC(C)(C)OC(=O)CC[C@@]1(C(=O)NCc2ccccc2)N=C(c2ccc(OCCCO)cc2)O[C@@H]1c1ccccc1N=[N+]=[N-]`, the z-score was 0.501.

Regarding `CCC(CC)C(O)C1C=CC2C(=O)N(c3ccccc3)C(=O)C2N1Nc1ccc(C(C)C)cc1` (stereo unspecified), the z-score was 0.065.

For `C[C@H]1NC(=O)[C@@]23C(=O)N[C@@H](Cc4ccccc4)C2[C@H](C)[C@@]2(C)O[C@H]2C3/C=C/C/C=C\CNC(=O)[C@H](Cc2ccccc2)NC1=O` (stereo partly specified), the z-score is -0.236.

Turning to `COCCOC(=O)N1C(=O)[C@@]2(c3cc(C#CC4=CCCCC4)ccc31)[C@H](C(N)=O)[C@H]1C(=O)O[C@H](c3ccccc3)[C@H](c3ccccc3)N1[C@@H]2c1ccccc1OCCO`, the z-score was 0.0645.

For the molecule `CCOC(=O)C[C@H]1[C@H](OC(=O)c2cc3ccccc3oc2=O)[C@@H](NC(=O)c2ccc(-c3ccccc3)cc2)c2cc(OCCCO)ccc2N1C(=O)c1ccc2ccccc2n1`, the z-score was 0.394.

Consider `COC(=O)[C@@]1(Cc2ccc(F)cc2)[C@H]2c3cc(C(=O)N(C)C)n(Cc4cc(F)cc5c4OCOC5)c3C[C@H]2CN1C(=O)c1ccccc1`, for which the z-score was 0.446.

`COC(=O)[C@@]1(Cc2ccccc2)[C@@H]2C(=CC(=O)[C@H]2CC(=O)C(=O)N(C)C)CN1C(=O)c1ccccc1`: the z-score was 0.378.

For `CN1C(=O)C2C=CC(C(O)c3ccc(F)cc3)N(Nc3ccccc3)C2C1=O` (stereo unspecified), the z-score is 1.08.

Consider `CCCC[C@@H]1C[C@H]1[C@@H](NC(=O)c1ccccc1)c1ccc(C(F)(F)F)cc1`, for which the z-score was 0.987.

With `COc1ccc([Si](C)(C)[C@H]2[C@H](CCn3cc([C@H](O)c4ccccc4)nn3)O[C@@]3(C(=O)N(Cc4ccc(N5C(=O)c6cccc7cccc5c67)cc4)c4ccccc43)[C@@H]2C)cc1`, the z-score is 1.17.

Take `C[N+](C)(C)CCCC[C@@H]1NC(=O)[C@H]2C[C@@H](C(=O)NCCCCCCN)[C@@H](c3ccc(O)cc3)N2C1=O`: the z-score was -1.51.

On to `O[C@@H](Cc1ccccc1)[C@@H](/C=C/C1CC1)N(CC#Cc1ccccc1)Cc1cccc(Cl)c1`, for which the z-score is 0.322.

As for `CCOC(=O)C[C@H]1[C@H](OC(=O)c2ccccc2-c2ccccc2)[C@@H](NC(=O)c2ccc(-c3ccccc3)cc2)c2cc(OCCCO)ccc2N1C(=O)c1ccc2ccccc2n1`, the z-score was 0.632.

Turning to `CN(C)c1ccc(C(O)C2C=CC3C(=O)N(c4ccccc4)C(=O)C3N2Nc2ccc([N+](=O)[O-])cc2)cc1` (stereo unspecified), the z-score was -1.3.

In the case of `COC(=O)[C@@]1(Cc2ccc(OC)cc2)[C@H]2c3cc(C(=O)N4CCCC4)n(Cc4c(-c5ccccc5)noc4C)c3C[C@H]2CN1C(=O)c1ccccc1`, the z-score was 1.32.

With `COc1ccc(-c2nc(-c3ccccc3)c3c(c2C)CO[Si]3(C(C)C)C(C)C)cn1`, the z-score is -0.391.

Regarding `O=C1O[C@@H](c2ccccc2)[C@@H](c2ccccc2)N2[C@@H](c3ccc(O)cc3)[C@]3(C(=O)Nc4ccc(C#CC5=CCCCC5)cc43)[C@@H](C(=O)NC[C@H](O)c3ccccc3)[C@H]12`, the z-score is 0.18.

For the molecule `CO[C@H]1O[C@H](CO)[C@@H](OC(=O)Nc2ccccc2-c2ccccc2)[C@H](OC(=O)Nc2ccc3c(c2)OCO3)[C@H]1OC(=O)Nc1ccc2c(c1)OCO2`, the z-score is 1.35.

Consider `COC(=O)[C@@]1(Cc2ccc(F)cc2)[C@H]2c3cc(C(=O)N4CCCC4)n(CCN4CNCC4=O)c3C[C@H]2CN1C(=O)c1ccccc1`, for which the z-score was -0.198.

For the molecule `CN(C)CCCNC(=O)[C@@H]1c2ccccc2C(=O)N(Cc2ccccc2Cl)[C@H]1c1ccc(CO)cc1`, the z-score is -1.32.
